{
  "source": "PubChem BioAssay (NCATS)",
  "note": "Inconclusive results are not listed. Calls of active or inactive are those of the source. Calls follow the shape of the dose curve; as a rule, active = well fitted inhibition curve with a large enough effect; inconclusive = small, poorly fitted or top-dose-only effect; inactive = flat fitted curve, though single readings scatter. Potency is read from the fitted curve at half-maximal effect.",
  "data": [
    {"assay": "BET inhibitor-based combinations targeting novel dependencies in MECOM-rearranged (r) AML: AML-191 cell line (AID 2202236; also: nearly all actives have a fitted effect of over 35% in size;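 as to viability (% of control): plate controls were vehicle wells for no effect and wells without cells for full effect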)", "conditions": "AML-191 viability, CellTiter-Glo luminescence, 48 h; series mostly up to 46 µM; viability (% of control): at the top concentration", "from_the_text": "Ecotropic viral insertion site 1 (EVI1) is located on chromosome 3q26.2 as part of the MECOM (MDS and EVI1 complex) locus. Under normal hematopoiesis, EVI1 is a regulator of hematopoietic stem cell maintenance and self-renewal and EVI1 levels decrease as the cells differentiate. In approximately 5-10% of de novo acute myeloid leukemia (AML) EVI1 is aberrantly expressed, including Chromosomal inv(3)(q21;q26.2) or t(3;3)(q21;q26.2) alterations (MECOM-r) that account for about 50% of AML with EVI1 overexpression 31. AMLs with high levels of EVI1 have a poor prognosis and an overall survival time averaging between 10-14 months. EVI1 overexpression confers resistance in leukemia cells, highlighting the need to develop new targeted therapies for EVI1 overexpressing AMLs.\nHere, we performed an unbiased chemical drug screening by evaluating the single agent activity of a collection of 2,480 oncology-focused, approved and investigational drugs (NCATS Mechanism Interrogation Plates, MIPE v5.0) against a panel of seven AML cell lines. These included four MECOM-r cell-lines (AML-191, AML-194, UCSD-AML1 and HNT-34) and three non-MECOM-r AMLs (MV4-11, OCI-AML3 and SET-2). Exploiting the mechanistic redundancy built in the library, we identified target-level sensitivities in MECOM-r AML cells and relative activity as compared to other AML subtypes.\nA collection of 2480 mechanistically annotated dugs (MIPE v5.0) was used to screen four 3q26.2 rearranged AML cell lines and three non-3q26.2 rearranged AML cell lines. This library purposely exploits redundancy by including multiple inhibitors of key onco-targets, while simultaneously encompassing mechanistic diversity, targeting more than 800 distinct mechanisms of action. Briefly, cells were seeded in 5 uL of growth media using a Multidrop Combi dispenser into 1536 well white polystyrene tissue culture treated plates (Corning) at a density of 500cells/well. For each cell-line, for each of the 2480 drugs in MIPE v5.0 library, an 11-point dose curve was generated via a 1536 pin-tool. Plates were incubated for 48 hr at standard incubator conditions, covered by a stainless steel gasketed lid to prevent evaporation. Cell viability was determined by luminescence based, Cell Titer Glo assay (Promega). In detail, 3 uL of Cell Titer Glo were added to each well and plates were incubated at room temperature for 15 min with a stainless-steel lid in place. Luminescence readings were taken using a Viewlux (PerkinElmer) with a 2 s exposure time per plate. Compound dose-response curves were normalized to DMSO and empty well controls on each plate. Quantitative drug activity data from dose-response curves was determined utilizing area Under the Curve (AUC) and Z-transformed AUC (Z-AUC, a mean-centering transformation applied to each individual cell-line screened).", "values": [
      {"smiles": "O=C(C1CC1)N1CC[C@@H](Cc2n[nH]c(=O)n2-c2ccc(-c3ccc4occc4c3)cc2)C1", "viability (% of control)": "86% (inactive)"},
      {"smiles": "Cc1nn(C)c2c1C(c1ccc(C(F)(F)F)cc1)C(C#N)=C(N)O2", "note": "(stereo not given)", "viability (% of control)": "79.2% (inactive)"},
      {"smiles": "Cc1c(F)cc(C(=O)NC2CC2)cc1-c1ccc(C(=O)NCC(C)(C)C)cn1", "viability (% of control)": "91.6% (inactive)"},
      {"smiles": "C[C@]12CC[C@@H]3c4ccc(O)cc4CC[C@H]3[C@H]1[C@@H](O)[C@@H](O)[C@H]2O", "viability (% of control)": "103% (inactive)"},
      {"smiles": "Cc1[nH]c(=O)c(C#N)cc1-c1ccc2nccn2c1", "viability (% of control)": "103% (inactive)"},
      {"smiles": "C1COC(NC(C2CC2)C2CC2)=N1", "viability (% of control)": "102% (inactive)"},
      {"smiles": "COC(=O)Nc1nc2ccc(Sc3ccccc3)cc2[nH]1", "Potency": "468 nM (active)"},
      {"smiles": "COc1ccc([C@@H]2CNC(=O)C2)cc1OC1CCCC1", "viability (% of control)": "103% (inactive)"},
      {"smiles": "COc1cc(C(=O)N2CCC(N3CCN(C)CC3)CC2)ccc1Nc1ncc2c(n1)N(C)c1ccccc1C(=O)N2C", "Potency": "9340 nM (active)"},
      {"smiles": "Cc1nnc(C(C)C)n1C1CC2CCC(C1)N2CCC(NC(=O)C1CCC(F)(F)CC1)c1ccccc1", "note": "(stereo not given)", "viability (% of control)": "103% (inactive)"},
      {"smiles": "CC(C)(Cc1ccc2ccccc2c1)NC[C@@H](O)COc1cccc(Cl)c1C#N", "Potency": "10500 nM (active)"},
      {"smiles": "CC[N+](CC)(CC)CCOc1cccc(OCC[N+](CC)(CC)CC)c1OCC[N+](CC)(CC)CC", "viability (% of control)": "98.4% (inactive)"},
      {"smiles": "OC[C@H]1OC(O)C[C@@H](O)[C@H]1O", "note": "(stereo not given in full)", "viability (% of control)": "98.9% (inactive)"},
      {"smiles": "CCC1(c2ccccc2)C(=O)NCNC1=O", "viability (% of control)": "106% (inactive)"},
      {"smiles": "NCc1c[nH]c(=S)n1[C@H]1CCc2c(F)cc(F)cc2C1", "viability (% of control)": "78% (inactive)"},
      {"smiles": "Cc1cc(O)c(-c2ccc([C@@H](C)CN(C)C)cc2)c2c1[nH]c(=O)c1sccc12", "Potency": "118 nM (active)"},
      {"smiles": "CCN(CC)CCOc1ccc(/C(=C(\\Cl)c2ccccc2)c2ccccc2)cc1", "Potency": "18600 nM (active)"},
      {"smiles": "CC1(C)[C@@H](O)CC[C@]2(C)[C@H]3C(=O)C=C4[C@@H]5C[C@@](C)(C(=O)O)CC[C@]5(C)CC[C@@]4(C)[C@]3(C)CC[C@@H]12", "viability (% of control)": "99.5% (inactive)"},
      {"smiles": "COc1ccc2cc(OCC3(C(=O)O)CN(C(=O)c4ccc(F)cc4)C3)ccc2c1", "viability (% of control)": "103% (inactive)"},
      {"smiles": "Cc1ccc(S(=O)(=O)OCC(=O)Nc2ccc(C(=O)O)c(O)c2)cc1", "viability (% of control)": "111% (inactive)"},
      {"smiles": "C[C@H](Nc1ncnc2nc[nH]c12)c1cc2ccc(F)cc2nc1-c1ccccn1", "Potency": "18600 nM (active)"},
      {"smiles": "O=C(Nc1ccc2[nH]nc(-c3ccncc3)c2c1)[C@@H]1CCN(CC(=O)N2CCN(c3ccc(-c4ncccn4)cc3)CC2)C1", "Potency": "2090 nM (active)"},
      {"smiles": "CC(=O)NCCC(=O)N[C@@H](CCC(N)=O)C(=O)N[C@@H](CO)C(=O)N[C@@H](CCC(N)=O)C(=O)N[C@@H](CCC(N)=O)C(=O)N[C@H](C(=O)N[C@@H](Cc1ccccc1)C(=O)N[C@]1(C)CCCCCCC=CCCC[C@@](C)(C(=O)N[C@@H](CCC(N)=O)C(=O)N[C@@H](CC(N)=O)C(N)=O)NC(=O)[C@H](CC(C)C)NC(=O)[C@H](CC(C)C)NC(=O)[C@@H](CCCNC(=N)N)NC(=O)[C@H](Cc2c[nH]c3ccccc23)NC(=O)[C@H](CC(C)C)NC(=O)[C@H](CC(N)=O)NC1=O)[C@H](C)O", "viability (% of control)": "101% (inactive)"},
      {"smiles": "NC1CCC(N[C@@H]2C[C@H]2c2ccccc2)CC1", "note": "(stereo not given in full)", "viability (% of control)": "79.7% (inactive)"},
      {"smiles": "O=S(=O)(O)CCSSCCS(=O)(=O)O", "viability (% of control)": "103% (inactive)"},
      {"smiles": "CCOC(=O)C1=C[C@@H](OC(CC)CC)[C@H](NC(C)=O)[C@@H](N)C1", "viability (% of control)": "103% (inactive)"},
      {"smiles": "Cc1ccccc1-n1c(Cn2nc(-c3cccc(O)c3)c3c(N)ncnc32)nc2cccc(C)c2c1=O", "Potency": "14800 nM (active)"},
      {"smiles": "CN1CCC(=C2c3ccccc3CC(=O)c3sccc32)CC1", "viability (% of control)": "93.3% (inactive)"},
      {"smiles": "COc1cccc2c(NCc3ccccc3)nc(-n3c(N)nc4ccccc43)nc12", "Potency": "2950 nM (active)"},
      {"smiles": "Cc1ccc(-c2ccc3ncc4c(c3n2)n(C2CCN(C(=O)[C@H](C)O)CC2)c(=O)n4C)cn1", "Potency": "166 nM (active)"},
      {"smiles": "Oc1cc(O)cc(/C=C/c2ccc(O)c(O)c2)c1", "Potency": "16600 nM (active)"},
      {"smiles": "CC1=C(/C=C/C(C)=C/C=C/C(C)=C\\C(=O)O)C(C)(C)CCC1", "Potency": "5250 nM (active)"},
      {"smiles": "O=C(NCCO[N+](=O)[O-])c1cccnc1", "viability (% of control)": "94% (inactive)"},
      {"smiles": "CC[C@]1(O)C[C@H]2CN(CCc3c([nH]c4ccccc34)[C@@](C(=O)OC)(c3cc4c(cc3OC)N(C=O)[C@H]3[C@@](O)(C(=O)OC)[C@H](OC(C)=O)[C@]5(CC)C=CCN6CC[C@]43[C@@H]65)C2)C1", "Potency": "263 nM (active)"},
      {"smiles": "Cc1cnc(Nc2ccc(N3CCN(C)CC3)cc2)nc1Nc1cccc(S(=O)(=O)NC(C)(C)C)c1", "Potency": "2630 nM (active)"},
      {"smiles": "CCN1CCN(c2ccc(Nc3cc(N(C)C(=O)Nc4c(Cl)c(OC)cc(OC)c4Cl)ncn3)cc2)CC1", "Potency": "26300 nM (active)"},
      {"smiles": "Clc1ccc2c(N3CCN(CCCN4CCN(c5ccnc6cc(Cl)ccc56)CC4)CC3)ccnc2c1", "viability (% of control)": "99.7% (inactive)"},
      {"smiles": "CCCCc1nc2cc(/C=C/C(=O)NO)ccc2n1CCN(CC)CC", "Potency": "833 nM (active)"},
      {"smiles": "Nc1nc2[nH]cc(CCc3ccc(C(=O)N[C@@H](CCC(=O)O)C(=O)O)cc3)c2c(=O)[nH]1", "Potency": "525 nM (active)"},
      {"smiles": "CCCc1nn(C)c2c(=O)[nH]c(-c3cc(S(=O)(=O)N4CCN(C)CC4)ccc3OCC)nc12", "viability (% of control)": "92.5% (inactive)"}
    ]}
  ]
}
